RVFV N-RNA inh: inhibitors of RVFV nucleoprotein–RNA binding, primary screen, biochemical, fluorescence polarization; AID 651828, 2012; % bound, % (test concentration not listed); RVFV N-RNA binding; stronger effect = lower value; P21700; 20,000 compounds, 0.1% hits; in the data active = % bound below about 75%
Numbers without * were called inactive. These entries were drawn from the full list.

SMILES	RVFV N-RNA inh
COc1ccc(C(=O)Nc2ccccc2)cc1S(=O)(=O)N1CCN(c2ccccc2)CC1	100
Clc1ccc2c(c1)NNc1nncn1-2	93
COc1ccc2nc3cc(Cl)ccc3c(Nc3cc(CN4CCCC4)c(O)c(CN4CCCC4)c3)c2n1	103
CCOc1ccc(NC(=O)c2ccc(-n3cnnc3)cc2)cc1	82
O=C(c1ccc(-c2cccs2)s1)N1CCOCC1	93
O=S(=O)(Nc1ccc2c(c1)N(S(=O)(=O)c1cccs1)CCC2)c1cccs1	91
Cc1nc(CCNC(=O)CC2CCCCC2)cs1	109
